Among the data in PubChem BioAssay AID2280 (The Scripps Research Institute Molecular Screening Center, 2010) are inhibition values, retold here.

Each structure is given as a SMILES string. In all, about 320,000 compounds went through this assay and about 1,400 (0.44%) were called active.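 The calls were made as follows: active = percent inhibition above a per-plate cutoff, the plate mean of test compounds plus 3 SD (cut at about 30% in these data); inactive = the rest.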 The sample as a whole holds a higher share of actives than the screen did.

This test deals with Female germline-specific tumor suppressor gld-1 (Caenorhabditis elegans) (UniProt Q17339). In words: GLD-1/TGE RNA complex disruptors, primary screen, biochemical, fluorescence polarization (AID 2280).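 Also: 0% = DMSO wells with GLD-1 and probe and 100% = wells lacking GLD-1.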 To be noted: purified GLD-1 + fluorescein TGE RNA, at 5.96 µM, stronger effect = higher value.
Sequence of Female germline-specific tumor suppressor gld-1 (Caenorhabditis elegans) (Q17339 whole entry, looked up): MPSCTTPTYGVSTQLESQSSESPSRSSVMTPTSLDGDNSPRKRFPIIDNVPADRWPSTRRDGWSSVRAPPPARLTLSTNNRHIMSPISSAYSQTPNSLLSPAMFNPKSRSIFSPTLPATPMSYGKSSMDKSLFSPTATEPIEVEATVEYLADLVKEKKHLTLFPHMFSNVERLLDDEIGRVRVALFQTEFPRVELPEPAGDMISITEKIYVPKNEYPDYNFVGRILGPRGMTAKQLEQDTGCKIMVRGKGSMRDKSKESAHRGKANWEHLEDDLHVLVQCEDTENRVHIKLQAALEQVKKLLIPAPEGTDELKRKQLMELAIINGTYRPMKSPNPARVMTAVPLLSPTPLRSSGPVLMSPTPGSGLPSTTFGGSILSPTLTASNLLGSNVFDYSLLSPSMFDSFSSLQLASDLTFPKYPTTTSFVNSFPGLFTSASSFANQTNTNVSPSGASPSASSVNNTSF
By inhibition is commonly meant the change of the read-out against control, counted positive when it falls. Consider `CN(CCOc1ccccc1)C(=O)c1cc(-c2ccco2)nc2ccccc12`, for which the inhibition is 44.1% (active).

As for `NNC(=O)c1oc2nc(-c3ccccc3)cc(-c3ccco3)c2c1N`, the inhibition was -23.7% (inactive).

For the molecule `O=C(CCc1ccccc1)Nc1ccc(NC(=O)C2CC2)nc1`, the inhibition is 8.07% (inactive).

As to `Cc1ccccc1Nc1nc(N)nc(CSc2ccccc2)n1`, the inhibition is 6.58% (inactive).

With `CNC(=S)NNC(=O)c1oc2nc(-c3ccccc3)cc(-c3ccco3)c2c1N`, the inhibition was 38.9% (active).

As for `CCOC(=O)c1cc2n(c1N)-c1ccccc1C2=O`, the inhibition was 117% (active).

With `O=C(COC(=O)CSc1ccccc1)Nc1ccc(F)cc1F`, the inhibition is -2.02% (inactive).

As for `CCn1c(=S)[nH]c2sc3c(c2c1=O)CCCCC3`, the inhibition was -5.76% (inactive).

For `O=[N+]([O-])c1ccc(F)cc1Oc1nc(-c2cccnc2)nc2ccccc12`, the inhibition was -1.37% (inactive).

Regarding `O=C(COC(=O)c1cccc(Br)c1)Nc1cccc2c1C(=O)c1ccccc1C2=O`, the inhibition was 7.63% (inactive).

With `Cc1ccc(OCC(=O)Nc2ccc(C(=O)O)cc2NC(=O)COc2ccc(C)c(C)c2)cc1C`, the inhibition was 8.42% (inactive).

With `NS(=O)(=O)c1ccc(NC(=O)COC(=O)c2c3c(nc4ccccc24)/C(=C\c2ccc4c(c2)OCO4)CCC3)cc1`, the inhibition was 105% (active).

For the molecule `COc1cccc(NC(=S)N(CCc2c(C)[nH]c3ccccc23)Cc2ccco2)c1`, the inhibition was 2.83% (inactive).

Turning to `COc1ccc(Nc2cc(Cl)ccc2C(=O)O)cn1`, the inhibition is 66.1% (active).

For the molecule `COc1cc(C(=O)NCc2cc3cc(Cl)ccc3n2C)cc(OC)c1OC`, the inhibition was -2.07% (inactive).

Take `COc1ccc(Nc2nc(-c3cccnc3)nc3ccccc23)cn1`: the inhibition is 100% (active).

Consider `Nc1cccc2c1C(=O)N(Cc1nnc(-c3ccccc3Br)o1)C2=O`, for which the inhibition was 37% (active).

Consider `Cc1cnc(CN(C)C(=O)CC2C(=O)NCCN2Cc2cccc(F)c2F)[nH]1` (centres undefined), for which the inhibition was 9.56% (inactive).

`O=C1c2ccccc2C(=O)c2c1cccc2N1CCN(Cc2ccccc2)CC1`: the inhibition was 0.8% (inactive).

As to `CC[N+](C)(CC)CCC[n+]1c(-c2ccccc2)c2cc(N)ccc2c2ccc(N)cc21`, the inhibition is 62.4% (active).

Turning to `O=S(=O)(NCCCCCCNS(=O)(=O)c1c(F)cccc1F)c1ccc2c(c1)OCCO2`, the inhibition is -2.33% (inactive).

Take `Cc1cc(C)n(-c2nc(O)cc(=O)[nH]2)n1`: the inhibition was 4.97% (inactive).

In the case of `Cc1cccc(OCC(=O)NCC(=O)N/N=C/c2ccc(N(C)C)cc2)c1`, the inhibition is 1.86% (inactive).

Consider `COc1ccc2c(CC(=O)N3CCc4cc(OC)c(OC)cc4C3)coc2c1`, for which the inhibition was 5.21% (inactive).

Take `CC(=O)c1c(C)[nH]c(C(=O)CN2C(=O)NC(C)(C)C2=O)c1C`: the inhibition is 1.35% (inactive).

On to `COC(=O)c1sccc1NN1C(=O)c2ccccc2C1=O`, for which the inhibition was 4.27% (inactive).

For `COc1cc(NC(=O)COC(=O)c2ccc([N+](=O)[O-])s2)cc(OC)c1OC`, the inhibition was 4.4% (inactive).

For `CC[C@]1(O)C[C@@H]2CN(CCc3c([nH]c4ccccc34)[C@@](C(=O)OC)(c3cc4c(cc3OC)N(C)[C@H]3[C@@](O)(C(=O)OC)[C@H](OC(C)=O)[C@]5(CC)C=CCN6CC[C@]43[C@@H]65)C2)C1`, the inhibition is 35.9% (active).

Turning to `CCCN1CC=C2C(C#N)=C(N)C(C#N)(C#N)C(c3cc(OC)ccc3OC)C2C1` (centres undefined), the inhibition is 49% (active).

On to `COC(=O)C1CCN(C(=O)c2cc(=O)[nH]c3ccccc23)CC1`, for which the inhibition was 4.47% (inactive).

Regarding `CC(=O)Nc1ccccc1Sc1ccc2c3c(cccc13)C(=O)N(c1ccc(C)cc1)C2=O`, the inhibition was 0.24% (inactive).

On to `C=CCOc1cccc(C2C(C(=O)c3ccc(C)o3)=C(O)C(=O)N2CCCn2ccnc2)c1` (centres undefined), for which the inhibition was 5.89% (inactive).

For the molecule `C[n+]1ccc(/C=C/c2c[nH]c3ccccc23)cc1`, the inhibition is 55.5% (active).

As for `O=C(Cn1cnc2ccccc21)Nc1ccccc1-c1ccccc1`, the inhibition was 1.53% (inactive).

For the molecule `CCC(CO)Oc1cc(NCc2ccccc2)c2ncn(C3CCCC3)c2c1` (centres undefined), the inhibition was 5.5% (inactive).

As for `Cc1cc(N2CCN(S(=O)(=O)c3ccc(C)c(C)c3)CC2)c2ccccc2n1`, the inhibition was 1.62% (inactive).

As for `O=C(Nc1ccccc1C(=O)O)c1ccc(N2C(=O)C3CC=CCC3C2=O)cc1` (centres undefined), the inhibition is 3.32% (inactive).

On to `O=C(O)c1ccc2c3c(cccc13)C(=O)N(OS(=O)(=O)c1ccccc1)C2=O`, for which the inhibition was 13.8% (inactive).

`CC(C)(C)C(=O)CSc1ccc(S(=O)(=O)N2CCCC2)cn1`: the inhibition was 4.63% (inactive).

In the case of `COC(=O)CCCC1=CC2=CC(=O)C(C)(OC(=O)c3cccs3)C(=O)C2=CN1CC(C)C` (centres undefined), the inhibition was 5.88% (inactive).

Take `CC1CCN(c2c(NCc3ccc(C(=O)NCc4ccccc4)cc3)c(=O)c2=O)CC1`: the inhibition is -1.64% (inactive).

For `COc1ccc(C(=O)NCCNc2ccc([N+](=O)[O-])cn2)cc1`, the inhibition was 9.44% (inactive).

`COc1ccc(NC(=O)C(C)SCc2ccccc2)cc1` (centres undefined): the inhibition was 4.3% (inactive).

As for `CCCOc1ccc(N2C(=O)CC(N(CCc3ccc(S(N)(=O)=O)cc3)C(C)=O)C2=O)cc1` (centres undefined), the inhibition is -1.23% (inactive).

Turning to `Nc1ccc2nc3c(=O)[nH]c(=S)[nH]c3nc2c1`, the inhibition is 172% (active).

On to `O=C(COC(=O)[C@H](Cc1ccccc1)NC(=O)c1cccs1)Nc1cc(F)ccc1F`, for which the inhibition is 8.92% (inactive).

`CCOc1cc(/C=C2/N=C(c3ccc(C(C)(C)C)cc3)OC2=O)cc(Cl)c1OS(C)(=O)=O`: the inhibition is 4.12% (inactive).

In the case of `CC(C)[C@H](NC(=O)N1CCn2c1nc1ccccc12)C(=O)NC1CC1`, the inhibition is -3.08% (inactive).

On to `Cc1ccc(N(Cc2cc(=O)[nH]c3ccccc23)C(=O)CCl)cc1`, for which the inhibition is 0.28% (inactive).

Consider `CNC(=O)c1[nH]cnc1C(=O)N[C@@H](CC(C)C)C(=O)OCc1ccccc1`, for which the inhibition is 10.1% (inactive).

On to `C=CCC(NC(=O)Cc1ccccc1)C(=O)NCCC` (centres undefined), for which the inhibition was -2.12% (inactive).

On to `CCOc1ccc(NC(=O)CSc2ncnc3c2sc2ccccc23)cc1`, for which the inhibition is 7.48% (inactive).

`CN1CCN(c2ccccc2NC(=O)COc2ccc(C3CCCCC3)cc2)CC1`: the inhibition is 2.44% (inactive).

Regarding `COc1cccc(-c2nc(CS(=O)CC(=O)NCc3ccc(F)cc3)c(C)o2)c1` (centres undefined), the inhibition was -0.05% (inactive).

With `COC(=O)c1sc(-c2ccc(C(C)(C)C)cc2)cc1NC(=O)/C=C/C(=O)O`, the inhibition was -0.27% (inactive).

In the case of `CCSc1nc2sc3c(c2c(=O)[nH]1)CC(C)(C)OC3`, the inhibition was -5.06% (inactive).

In the case of `COC1=C(N2CCOCC2)C(=O)c2ccccc2C1=O`, the inhibition was 5.26% (inactive).

In the case of `COC(=O)CCCC1=CC2=C(c3ccccc3)C(=O)C(C)(OC(=O)C3CCCC3)C(=O)C2=CN1c1ccc(OC)cc1` (centres undefined), the inhibition was 7.24% (inactive).

Regarding `O=[N+]([O-])/C=C/c1ccc2c(ccn2Cc2ccccc2)c1`, the inhibition was 7.04% (inactive).

`CSc1c(SCc2ccccc2)cnn(Cc2ccccc2)c1=O`: the inhibition was 140% (active).

Take `Cc1cc(=O)oc2cc(OCC3CC(c4ccccc4Cl)=NO3)ccc12` (centres undefined): the inhibition was 4.3% (inactive).

In the case of `Cc1sc2ncnc(SCC(=O)Nc3ccc(CN4CCCC4)cc3)c2c1C`, the inhibition is -0.9% (inactive).

As for `COC(=O)c1ccc(CNC(=O)C2CCC(=O)N(Cc3ccccn3)C2)cc1` (centres undefined), the inhibition is 0.64% (inactive).

In the case of `COc1cccc2cc(C(C)N(CCCN3CCOCC3)C(=O)Nc3ccc(Cl)cc3)oc12` (centres undefined), the inhibition was 2.92% (inactive).

For the molecule `COc1ccc(C2C=C(c3ccc(Br)cc3)Nc3nc(NS(C)(=O)=O)nn32)cc1` (centres undefined), the inhibition is 155% (active).

Regarding `Cc1ccc(S(=O)(=O)N2CCC3(CC2)OCCO3)c(C)c1`, the inhibition is -2.29% (inactive).

As to `CCCCC1=CC2=CC(=O)C(C)(OC(=O)CC)C(=O)C2=CN1CCCOC(C)C` (centres undefined), the inhibition is 22.9% (inactive).

`N#C/C(=C(\O)C(F)(F)F)c1nnc2n1CCCCC2`: the inhibition is 51.1% (active).

As for `Cc1cccc(-n2ncc3c(=O)[nH]c(SCC(=O)Nc4cc(C)on4)nc32)c1`, the inhibition is 2.41% (inactive).

In the case of `Cc1cc(NC(=O)CSc2nc3c(cc2C#N)CCCCC3)no1`, the inhibition was 6.13% (inactive).

With `CCN1/C(=C\c2ccc3ccccc3[n+]2CC)Sc2cc(C)ccc21`, the inhibition is 61.6% (active).

Take `COC(=O)c1sc(NC(=S)NC(=O)c2ccc(C)cc2)nc1C`: the inhibition was 60.9% (active).

For the molecule `CCOCC(=O)NCc1ccc2c(c1)cc(C)n2C`, the inhibition was 25.6% (inactive).

Turning to `N[C@@H](Cc1ccccc1)C(=O)N1CCOCC1`, the inhibition was 10.2% (inactive).

As to `COC(=O)CN1C(=O)N/C(=C/c2ccc(OC)c(C)c2OC)C1=O`, the inhibition is 9.69% (inactive).

As for `CN(C)c1ccc(Nc2c3c4c(cccc4n(C)c2=O)C(=O)c2ccccc2-3)cc1`, the inhibition was 53.9% (active).

Take `Cc1ccc(/C=C(\C#N)C(=O)Nc2cccc3ncccc23)o1`: the inhibition is 59.6% (active).

On to `C=CCSc1nc2c(c(=O)[nH]c(=O)n2C)n1Cc1ccccc1`, for which the inhibition was -0.99% (inactive).

In the case of `COc1ccccc1CNS(=O)(=O)CC12CCC(CC1=O)C2(C)C` (centres undefined), the inhibition was -1.89% (inactive).

Consider `Cc1cc(C)c(S(=O)(=O)c2cc(F)ccc2C)c(=O)[nH]1`, for which the inhibition is -0.88% (inactive).

As to `C[C@H]1CN([C@@H](C)CO)C(=O)Cc2cc(NS(C)(=O)=O)ccc2O[C@@H]1CN(C)CC1CC1`, the inhibition was 0.15% (inactive).

As for `CCOC(=O)c1nc(Nc2ccc(C(=O)OC)cc2)c2ccccc2n1`, the inhibition was -1.24% (inactive).

Take `O=C1N=C2SCCN2/C1=C\c1c(Cl)cccc1Cl`: the inhibition is 3.87% (inactive).

As for `O=C(c1ccc(F)c(S(=O)(=O)N2CCOCC2)c1)N(CCc1ccccc1)Cc1ccccc1`, the inhibition is 18.5% (inactive).

Regarding `Cn1cnnc1SCc1nnc(-c2ccccc2Br)o1`, the inhibition was -10.8% (inactive).

As for `CC(c1cccnc1)N(CCN(C)C)C(=O)Nc1ccc(Cl)c(Cl)c1` (centres undefined), the inhibition is -1.61% (inactive).

As for `CCOC(=O)N1CCN(c2cc(C)c([N+](=O)[O-])cc2F)CC1`, the inhibition was -3.69% (inactive).

Take `COc1cccc(NC(=O)NCCN2CCCCC2)c1`: the inhibition is 11.7% (inactive).

As to `COc1cccc(Nc2ncccc2C(=O)O)c1`, the inhibition is 3.26% (inactive).
